# Experimental data as given in PubChem BioAssay AID2540 (Sanford-Burnham Center for Chemical Genomics, 2010).
# The whole screen tested about 330,000 compounds, of which about 4,100 (1.2%) were called active. The list comes from a sample in which actives are over-represented; it also holds similar structures and randomly drawn compounds. Values without a mark were called inactive. No stated cut-off is given here; in the data, active means inhibition above about 50%; inactive means the rest.
# Biological target: Sentrin-specific protease 8 (Homo sapiens) (UniProt Q96LD8)
# Sequence (Q96LD8 whole entry, looked up): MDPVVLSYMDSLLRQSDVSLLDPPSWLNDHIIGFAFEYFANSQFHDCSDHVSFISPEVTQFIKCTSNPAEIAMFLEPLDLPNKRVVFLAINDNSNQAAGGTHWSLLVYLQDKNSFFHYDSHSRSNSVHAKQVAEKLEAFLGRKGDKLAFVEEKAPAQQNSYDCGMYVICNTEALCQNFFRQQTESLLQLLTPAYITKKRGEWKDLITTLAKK
# Test: SENP8 protease inhibitors, primary screen, biochemical, luminescence (AID 2540)
# Settings: purified SENP8, Z-RLRGG-aminoluciferin cleavage, at 10 µM, stronger effect = higher value
row,Compound,inhibition
1,COc1ccccc1OCC(=O)O/N=C(\N)c1ccccn1,-6.27%
2,COc1ccccc1CNC(=O)CSc1nc(=O)n(Cc2ccncc2)c2c1CCC2,-3.51%
3,COc1ccc(-n2ncc3c(SCC(=O)NNC(C)=O)ncnc32)cc1,53.4% (active)
4,Cn1ncc(Br)c1C(=O)NCc1cccs1,-2.84%
5,Oc1c(C=Nc2cccc3nsnc23)ccc2ccccc12,75.8% (active)
6,COc1ccccc1OC(C)C(=O)Nc1ccc(S(=O)(=O)Nc2nccs2)cc1 (configuration not stated),-3.08%
7,COc1cc2ccccc2cc1C(=O)Nc1nc(C)c(C(C)=O)s1,-0.787%
8,Cc1ccc(N(Cc2ccccc2O)C(=O)c2ccccc2F)cc1,9.54%
9,Cc1cccc(CN2CCC(CNC(=O)Nc3ccc(F)c(Cl)c3)CC2)c1,-1.33%
10,CCOc1ccc(C(=O)CCN2CCOCC2)cc1,-4.08%
11,COc1ccccc1C1CC(=O)n2c(nc(-c3ccccc3)c2-c2ccccc2)S1 (configuration not stated),-4.43%
12,CCN(Cc1ccccc1)C(=O)CN1C(=S)NC(C)(C)CC1C (configuration not stated),-3.88%
13,CCOc1ccccc1OCCCNCc1ccccc1,-6.65%
14,CC(=O)c1cnn(-c2cc(Oc3ccc(F)cc3)ncn2)c1C,9.6%
15,Cc1ccc(/C=N/NC(=S)NC2CCCCC2)o1,-5.05%
16,COc1ccc(C(=O)Nc2ccccc2C(=O)N/N=C/c2ccc(O)c(OC)c2)cc1,96.1% (active)
17,CN1CCC(N(C)S(=O)(=O)c2ccc(NC(=O)c3cccc(C#N)c3)cc2)CC1,-1.55%
18,Nc1ncc(-c2cc3ccccc3oc2=O)s1,84% (active)
19,C[C@H](NC(=O)C1CCN(S(=O)(=O)c2ccccc2)CC1)C(=O)NCc1ccccc1,-3.77%
20,CSc1ccc(/C=N/NC(=O)c2cccc(Cl)c2)cc1,89.4% (active)
21,Fc1ccc(COc2cccc(-c3n[nH]c(=S)o3)c2)cc1,26.4%
22,CC1(C)CC(=O)C(C2c3ccccc3S(=O)(=O)c3ccccc32)C(=O)C1,-0.512%
23,Cc1ccc(/C=N/NC(=S)Nc2cccc(S(=O)(=O)N(C)C)c2)o1,1.79%
24,O=C(Nc1ccccc1)c1ccc2c(c1)OCO2,66.7% (active)

row,Compound,inhibition
1,Fc1cccc(Cl)c1COc1ccc(-c2nnco2)cc1,-0.803%
2,COc1cc(OC)cc(-c2c(C#Cc3ccsc3)c3cc(-c4ccc(OC)cc4F)ccc3n2C)c1,-6.93%
3,COc1ccc(C(=O)NC(=S)Nc2ccc(Cl)cn2)cc1OC,-13.1%
4,CN(CC(=O)Nc1ccc(Cl)cc1)CC(=O)Nc1cccc2ccccc12,-2.39%
5,COc1ccc(Br)cc1C(=O)NC(=S)Nc1cc(-c2nc3ccccc3[nH]2)ccc1C,3.06%
6,Cc1nonc1C(=O)N/N=C/c1ccc(O)cc1,97.5% (active)
7,N/C(=N\OC(=O)CC1CCCCC1)c1ccccc1,18.2%
8,COc1ccc(N2CCN(C(=O)CNS(=O)(=O)c3ccc(C)c(C)c3)CC2)cc1,-6.38%
9,Clc1ccc(-c2csc(-c3ccncc3)n2)cc1,-22.5%
10,Cc1ccc(Nc2ncnc3c2cnn3C)c(C)c1,0.699%
11,CCCc1ccc(OCCNC(=O)c2ccccc2Br)cc1,7.2%
12,O=C(NCCO)C(=O)NCC(c1ccc2c(c1)OCO2)N1CCN(c2ccc(F)cc2)CC1 (configuration not stated),-0.025%
13,O=C(c1ccco1)N1CCN(C(=S)Nc2cc(F)cc(F)c2)CC1,2.74%
14,CCc1ccc(Oc2coc3cc(O)ccc3c2=O)cc1,-15.7%
15,Cc1ccc(Nc2nc(C)cc(C)c2C(N)=O)cc1,5.13%
16,O=C(Nc1sc2c(c1C(=O)O)CCC2)c1ccccc1F,86.7% (active)
17,COc1ccc(CCNC(=O)C2CCCN2C(=O)Nc2ccccc2)cc1OC (configuration not stated),-4.97%
18,Cc1ccnc(N2C(=O)c3ccc([N+](=O)[O-])cc3C2=O)c1,6.9%
19,COc1ccc(-c2sc3ccccc3c2-c2ccc(OCCN3CCOCC3)cc2)cc1,8%
20,CC(C)NC(=S)NN=C1CCCCCCCCCCC1,-4.77%
21,CCN(c1ccccc1)S(=O)(=O)c1cc2c(cc1C)n(C)c(=O)c(=O)n2C,-13.5%
22,CCOc1ccc(-n2c(SCC(N)=O)nnc2-c2ccco2)cc1,-1.84%
23,CC(=O)N(C1=C(Cl)C(=O)c2ccccc2C1=O)c1ccc(C(=O)O)cc1,61.8% (active)
